Results taken from PubChem BioAssay (NCATS).
Inconclusive results are not listed. Where a call stands in place of a potency, no number is given. The source made the active and inactive calls. The call rests on the fitted dose curve; in most records, active means well fitted cell-killing curve with a large enough effect; inconclusive means small, poorly fitted or top-dose-only effect, or effect the other way; inactive means no such curve, though single readings can be large or run the other way.

Assay: Quantitative highthroughput screen to assess conditional lethalithy of SEM cells grown in RPMI1640 with dialyzed fetal bovine serum (RPMI+ds) (AID 1963884); further: nearly all actives have a fitted effect of over 35% in size
Settings: SEM B-ALL cells, RPMI+dialyzed FBS, CellTiter-Glo viability, 48 h; series mostly up to 45.8 µM
From the text: Assay Provider: Jason Cantor Ph.D.
Department of Biochemistry
University of Wisconsin-Madison, Madison, WI, USA
Chemical screening studies have identified drug sensitivities across hundreds of cancer cell lines but most putative therapeutics fail to translate. Discovery and development of drug candidates in models that more accurately reflect nutrient levels in human blood is a major challenge. Here we performed high-throughput screens in conventional versus Human Plasma-Like Medium (HPLM) to identify compounds that were "missed" when screening using the artificial culture condition. Sets of conditional anticancer compounds spanned phases of clinical development and included non-oncology drugs were assessed. […] We also traced conditional phenotypes for several chemotherapeutics to availability of HPLM-specific metabolites and confirmed others for compounds whose reported targets are encoded by nonessential genes. Our findings establish generalizable strategies for exploiting conditional lethality in HPLM to reveal therapeutic candidates and mechanisms of action in cancer cells.
Described herein are the results of each viability screens against three cell lines: NOMO1 (an acute myeloid leukemia cell line); P12-Ichikawa (a T-cell acute lymphoblastic leukemia); and SEM (a B-cell ALL). Each assay was screened using 3 different cell culture media: homemade human plasma-Like medium with 10% dialyzed fetal bovine serum (HPLM+ds); RPMI1640 with 10% untreated FBS and 5mM glucose (RPMI+s); and RPMI1640 with 10% dialyzed fetal bovine serum and 5 mM glucose (RPMI+ds).
PROTOCOL TABLE (as described by Inglese J, Shamu CE and Guy RK. 2007)
SEQUENCE No. (e.g., 1, 2, 3, etc.); […] (e.g., Cells, Incubation, Reagent, etc.); VALUE and DESCRIPTION.
1; Cells; 5 uL; white, solid bottom 1536-well Greiner assay plate.
2; Compounds; 23 nL; Kalypsis pin tool (Wako USA) equipped with a 1536-well pin head to transfer to the assay plates.
3; Incubation; 48 hours; 37C incubation.
4; Reagent; 3 uL; CellTiter Glo (Promega).
5; Incubation; 5 min, room temperature
6; Detection; Luminescence, Viewlux PerkinElmer.
NOTES (numbers refer to Sequence numbers above)
1. Briefly, 5 ul of cell reagent was dispensed using a Multidrop Combi Dispenser. The NOMO1 and SEM cells were plated at 500 cells/well and the P12-Ichikawa line at 1000 cells/well.
2. After seeding the cells, 23 nL of MIPE 4.1 library compounds (in DMSO) were added to each plate using a Kalypsys 1536 Pintool dispenser. Bortezomib at final concentration of […] and DMSO were added to each plate as positive and negative controls respectively. For each screen, MIPE 4.1 compounds were added over an eleven-point concentration range […] in 3-fold dilutions.
3. Each plate was covered with a stainless steel gasketed lid to prevent evaporation and incubated for 48 hour at 37C, 95% relative humidity, and 5% CO2.
4-5. Three microliter CellTilter-GloTM luminescent substrate mix (Promega) reagent was added to the assay plate and incubated at room temperature for 5 min.
6. The luminescence signal was measured using a ViewLux (PerkinElmer) multiplate reader with a 2 second exposure time per plate. Data for each compound were normalized as percent viability such that measurements for DMSO and the empty well controls in each plate were defined as 100% and 0%, respectively.
Potency means the concentration at half of the fitted maximal effect.

| Compound | Potency |
| --- | --- |
| CC(C)(CO)[C@@H](O)C(=O)NCCC(=O)O | inactive |
| COc1ccc(-c2ccc3c(N4CCOCC4)nc(N4C[C@@H](C)O[C@@H](C)C4)nc3n2)cc1CO | 2640 nM (active) |
| CC(C)(C)C(=O)Oc1ccc(S(=O)(=O)Nc2ccccc2C(=O)NCC(=O)O)cc1 | inactive |
| N#CNC(=NCCCCCCOc1ccc(Cl)cc1)Nc1ccncc1 | inactive |
| CNC(=O)c1cc(Oc2ccc(NC(=O)Nc3cc(C(C)(C)C)nn3-c3ccc4ncccc4c3)c(F)c2)ccn1 | 469 nM (active) |
| COC(=O)C1=C(C)NC(C)=C(C(=O)OCCN2CCN(C(c3ccccc3)c3ccccc3)CC2)C1c1cccc([N+](=O)[O-])c1 (stereo not given) | inactive |
| Cc1ccc2nc(NCCN)c3ncc(C)n3c2c1 | 20900 nM (active) |
| CCCCCCCCCCCCCCCC(=O)O[C@H]1[C@@H](O)[C@@H](O)[C@@H]([C@H](NC(=O)[C@@H]2C[C@@H](CCC)CN2C)[C@H](C)Cl)O[C@@H]1SC | inactive |
| Cc1noc(NS(=O)(=O)c2ccc(N)cc2)c1C | inactive |
| Cc1ccc2c(c1)C(=O)[C@]1(O)CCN(c3ccccc3)C1=N2 | inactive |
| CC(=O)O[C@H]1C[C@@H]2CC[C@H]3[C@H]4C[C@H]([N+]5(C)CCCCC5)[C@@H](OC(C)=O)[C@@]4(C)CC[C@@H]3[C@@]2(C)C[C@H]1[N+]1(C)CCCCC1 | inactive |
| CC(C)c1nn(-c2c(Cl)cccc2Cl)c2nc(Cc3ccc(OCCO)cc3)[nH]c(=O)c12 | 148 nM (active) |
| CCN(c1ccccc1)c1cc(NC)[n+](C)c(C)n1 | inactive |
| CC1(O)CC(c2nc(-c3ccc4ccc(-c5ccccc5)nc4c3)c3c(N)nccn23)C1 (stereo not given) | 2350 nM (active) |
| CO[C@H]1C=CO[C@@]2(C)Oc3c(C)c(O)c4c(O)c(c(C=NN5CCN(C)CC5)c(O)c4c3C2=O)NC(=O)C(C)=CC=C[C@H](C)[C@H](O)[C@@H](C)[C@@H](O)[C@@H](C)[C@H](OC(C)=O)[C@H]1C | inactive |
| O=C(Nc1nnc(-c2ccco2)o1)c1cc(-c2ccccc2)nc2ccccc12 | 20900 nM (active) |
| CC(C)Oc1cc(Nc2nc(N[C@@H](C)c3ccc(F)cn3)ncc2Cl)[nH]n1 | 332 nM (active) |
| CC1=C(C(=O)Nc2cc3cn[nH]c3cc2F)C(c2ccc(Cl)cc2F)N=C(c2ccnc(Cl)c2)N1 (stereo not given) | 16600 nM (active) |
| Cc1nc2cnc3ccc(C#Cc4cccnc4)cc3c2n1-c1ccc(C(C)(C)C#N)cc1 | 209 nM (active) |
| CC(C)n1nc(-c2ccc3oc(N)nc3c2)c2c(N)ncnc21 | 469 nM (active) |

| Compound | Potency |
| --- | --- |
| COC(=O)C[C@](O)(CCCC(C)(C)O)C(=O)O[C@@H]1C(OC)=C[C@]23CCCN2CCc2cc4c(cc2[C@H]13)OCO4 | inactive |
| Cc1nc(Nc2n[nH]c3c2CN(C(=O)N[C@H](CN(C)C)c2ccccc2)C3(C)C)c2sccc2n1 | 1180 nM (active) |
| CN1C(C(=O)Nc2ccccn2)=C(O)c2sccc2S1(=O)=O | inactive |
| CC[C@]1(O)C[C@H]2CN(CCC3=c4ccccc4=N[C]3[C@@](C(=O)OC)(c3cc4c(cc3OC)N(C)[C@H]3[C@@](O)(C(N)=O)[C@H](O)[C@]5(CC)C=CCN6CC[C@]43[C@@H]65)C2)C1 | 118 nM (active) |
| CCn1c(-c2nonc2N)nc2c(C#CC(C)(C)O)ncc(OC[C@H]3CCCNC3)c21 | 14800 nM (active) |
| O=C(NC1CCOCC1)c1ccc(-c2cc(-c3cn[nH]c3-c3ccccn3)ccn2)cc1 | inactive |
| CC(=O)O[C@H]1C[C@@H]2CC[C@H]3[C@H]4C[C@H]([N+]5(C)CCCCC5)[C@@H](OC(C)=O)[C@@]4(C)CC[C@@H]3[C@@]2(C)C[C@H]1N1CCCCC1 | inactive |
| Cc1nc(N)ncc1-c1nc(N2CCOCC2)c2sc(C(C)(C)O)cc2n1 | 74.3 nM (active) |
| CN(C)c1ccccc1CN1CCCN(Cc2ccccc2N(C)C)C1c1ccncc1 | inactive |
| COc1ccccc1OCC(O)COC(N)=O (stereo not given) | inactive |
| N=C(N=C(N)N)N1CCOCC1 | inactive |
| CNC(=O)c1cccc(-c2ccc3c(N4CCOC[C@H]4C)nc(N4CCOC[C@H]4C)nc3n2)c1 | 469 nM (active) |
| OCc1ccc(-c2ccc(-c3ccc(CO)s3)o2)s1 | inactive |
| N#CC(=C(O)c1ccc(Cl)cc1Cl)c1nc2cc(Cl)ccc2c(=O)[nH]1 | inactive |
| CC(C)NC[C@@H](C(=O)N1CCN(c2ncnc3c2[C@H](C)C[C@H]3O)CC1)c1ccc(Cl)cc1 | 296 nM (active) |
| O=C(c1ccc(F)cc1)C1CCN(CCn2c(=O)[nH]c3ccccc3c2=O)CC1 | inactive |
| CN(CCOc1ccc(CC2SC(=O)NC2=O)cc1)c1ccccn1 (stereo not given) | inactive |
| CC(C)c1cc(C(C)C)c(CC(=O)NS(=O)(=O)Oc2c(C(C)C)cccc2C(C)C)c(C(C)C)c1 | inactive |
| C=CC(=O)N1CCc2ccc(-n3c(=O)ccc4cnc5ccc(-c6cnn(C)c6)cc5c43)cc21 | 3320 nM (active) |
| CCN[C@H]1C[C@H](C)S(=O)(=O)c2sc(S(N)(=O)=O)cc21 | inactive |
